High-throughput results: PubChem, The Scripps Research Institute Molecular Screening Center
PAD4 FP inh: blocks human protein arginine deiminase 4; Q9UM07; recombinant PAD4, RCA probe fluorescence polarization; inhibition, % at 6.36 µM; hit rate 0.41% among 330,000; AID 485272;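 active = percent inhibition above a cutoff equal to the mean of all tested compounds plus 3 SD, cut at about 15% in these data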;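 note: 0% = PAD4 with RCA probe and DMSO and 100% = probe without PAD4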
Target sequence (Q9UM07 whole entry, looked up): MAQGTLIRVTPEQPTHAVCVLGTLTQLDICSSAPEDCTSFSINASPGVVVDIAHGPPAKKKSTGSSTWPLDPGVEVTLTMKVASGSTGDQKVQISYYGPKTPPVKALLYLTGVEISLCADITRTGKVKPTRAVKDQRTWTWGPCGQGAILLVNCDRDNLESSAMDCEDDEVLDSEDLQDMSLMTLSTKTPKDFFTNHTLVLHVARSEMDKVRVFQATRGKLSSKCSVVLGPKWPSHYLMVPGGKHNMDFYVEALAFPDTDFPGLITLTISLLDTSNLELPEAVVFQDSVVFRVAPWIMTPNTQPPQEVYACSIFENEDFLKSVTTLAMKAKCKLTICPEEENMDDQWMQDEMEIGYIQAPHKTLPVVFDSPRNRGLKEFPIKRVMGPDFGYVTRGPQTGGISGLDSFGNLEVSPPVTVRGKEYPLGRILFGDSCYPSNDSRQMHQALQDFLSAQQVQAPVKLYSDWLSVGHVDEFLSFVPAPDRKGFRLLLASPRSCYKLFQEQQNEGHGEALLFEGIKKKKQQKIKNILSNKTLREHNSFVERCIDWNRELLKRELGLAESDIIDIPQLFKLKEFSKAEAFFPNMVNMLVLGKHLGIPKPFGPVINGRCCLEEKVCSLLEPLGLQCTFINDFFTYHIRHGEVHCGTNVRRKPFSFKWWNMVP
LYPLA1 counter: blocks human lysophospholipase 1, a PME1 counter-screen. hit rate 0.16% among 320,000. O75608. AID 2174. recombinant LYPLA1, FP-Rh probe fluorescence polarization. inhibition, % at 5.9 µM;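 active = inhibition above the mean of all tested compounds plus 3 SD, set per campaign, cut at about 14% in these data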;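 note: inhibitors block serine hydrolase probe labeling of LYPLA1 so polarization falls; 0% = enzyme with DMSO and 100% = wells lacking LYPLA1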
LYPLA2 inh: counter-screen for PME1 inhibitors: inhibitors of human LYPLA2; recombinant LYPLA2, FP-Rh probe fluorescence polarization; O95372; inhibition, % at 5.9 µM; hit rate 0.38% among 320,000; AID 2177;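 active = inhibition above the screen-wide mean plus 3 SD, limit set per campaign, cut at about 26% in these data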;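 note: 0% = LYPLA2 with DMSO and 100% = wells lacking LYPLA2 enzyme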
GSTO1 inh: blocks human GSTO1 in RBBP9 counter-screen | inhibition, % at 5.96 µM | P78417 | recombinant GSTO1, activity-based probe fluorescence polarization | hit rate 1.1% among 300,000;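 active = inhibition above the campaign mean inhibition plus 3 SD, cut at about 35% in these data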;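 note: 0% = GSTO1-1 with DMSO and 100% = wells lacking GSTO1-1 enzyme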
PME-1 primary: PME-1 (human) inhibition | Q9Y570 | hit rate 0.53% among 320,000 | AID 2130 | recombinant PME-1, FP-Rh probe fluorescence polarization | inhibition, % at 5.9 µM;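 active = inhibition above the campaign mean of all compounds plus 3 SD, cut at about 26% in these data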;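 note: competitive labeling of PME-1 active site by serine hydrolase directed probe; 0% = PME-1 with DMSO and 100% = wells lacking PME-1 enzyme; inhibitors block probe labeling so polarization falls and inhibition rises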
Fam108B inh: Fam108B inhibition, counter-screen for RBBP9 inhibitors; inhibition, % at 9.51 µM; recombinant Fam108B, FP-Rh probe fluorescence polarization; hit rate 0.33% among 300,000; AID 1947;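 active = inhibition above the screen mean inhibition plus 3 SD, computed separately per campaign, cut at about 18% in these data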;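 note: inhibitors lower polarization as less probe binds the enzyme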
Fam108b inh conf: confirmation of mouse Fam108b serine hydrolase inhibitors. shares compounds with Fam108B inh. recombinant Fam108b, FP-Rh probe fluorescence polarization. inhibition, % at 9.51 µM. hit rate 44% among 930. AID 1978;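 active = inhibition above a limit from the primary screen, the mean over all compounds plus 3 SD, cut at about 19% in these data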;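 note: 0% = median of active Fam108b wells and 100% = catalytically dead S170A mutant; inhibitors free the probe so polarization falls as inhibition rises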
Fam108b ABPP HTS: mouse ABHD17B inhibition | shares compounds with Fam108B inh | recombinant Fam108b, gel-based ABPP, fluorophosphonate probe | inhibition, % at 20 µM | hit rate 44% among 260; in the data active = inhibition above about 40%
An asterisk follows results filed as active. This is a sample that favours compounds with a hit; in the whole collection about 1.8% have one here.

Screening CCN(CC)c1ccc(NC(=O)CSC(=O)c2ccccc2)cc1 returned PAD4 FP inh 2.
Cc1[nH]n(C(N)=S)c(=O)c1N=Nc1ccccc1C(F)(F)F was read as PAD4 FP inh -2, LYPLA1 counter -1, LYPLA2 inh -1, GSTO1 inh -20, PME-1 primary 2, Fam108B inh 24* and Fam108b inh conf 27*.
Screening COc1ccc(C=NNC(=O)c2ccc(O)cc2)cc1CN1CCCc2ccccc21 returned Fam108b ABPP HTS 90*.
`O=C(COC(=O)c1ccc(Br)cc1)NCc1ccccc1` gave PAD4 FP inh 1, LYPLA1 counter -1, LYPLA2 inh 4, GSTO1 inh 2, PME-1 primary 2 and Fam108B inh 2.
COc1ccc(NC(=O)Nc2cccc3c2O[C@H](CN(C)S(=O)(=O)c2c(C)noc2C)[C@@H](C)CN([C@H](C)CO)C3=O)cc1 was read as PAD4 FP inh -2.
`C#CCn1cc(/C=N/Nc2nc3ccccc3[nH]2)c2ccccc21` gave PAD4 FP inh 3, LYPLA1 counter 4, LYPLA2 inh 6, GSTO1 inh -4, PME-1 primary 25, Fam108B inh 30* and Fam108b inh conf 21*.
Screening O=C(NCCCN1CCOCC1)c1ccc2c(=O)n(Cc3ccc(Cl)cc3)c(=S)[nH]c2c1 returned PAD4 FP inh 4, LYPLA1 counter -11, LYPLA2 inh -4, GSTO1 inh 18, PME-1 primary -16 and Fam108B inh -4.
CCC(=O)NC(=S)Nc1ccc(NC(=O)c2ccc([N+](=O)[O-])cc2Cl)cc1 was read as PAD4 FP inh -2, LYPLA1 counter -1, LYPLA2 inh 10, GSTO1 inh -19, PME-1 primary 6, Fam108B inh 34* and Fam108b inh conf 5.
`COc1cc(/C=C2/C(=O)N(c3ccc(C)c(C)c3)N=C2C)cc([N+](=O)[O-])c1O` gave PAD4 FP inh -6, LYPLA1 counter 4, LYPLA2 inh 10, GSTO1 inh 7, PME-1 primary 5 and Fam108B inh 16.
For COc1ccc(NS(=O)(=O)c2ccc(N/N=C(\C)c3ccncc3)c([N+](=O)[O-])c2)cc1 the results were PAD4 FP inh 4, LYPLA1 counter -2, LYPLA2 inh 10, GSTO1 inh -55, PME-1 primary 28*, Fam108B inh 23* and Fam108b inh conf -3.
Screening CC1=NN(c2ccccc2)C(=O)/C1=C\c1cn(-c2ccccc2)nc1C returned PAD4 FP inh -3, LYPLA1 counter -1, LYPLA2 inh 6, GSTO1 inh 6, PME-1 primary 0 and Fam108B inh 0.
O=C(O)C1=C[C@@H](c2csc3ccccc23)C[C@@H](OCc2ccc(CO)cc2)O1 was read as PAD4 FP inh -1, LYPLA1 counter -1, LYPLA2 inh -1, GSTO1 inh 10, PME-1 primary 1 and Fam108B inh 4.
O=c1oc2c(O)c(O)cc3c(=O)oc4c(O)c(O)cc1c4c23 was read as PAD4 FP inh -4, LYPLA1 counter -11, LYPLA2 inh -1, GSTO1 inh 70*, PME-1 primary -20, Fam108B inh 55*, Fam108b inh conf 42* and Fam108b ABPP HTS 0.
For O=C(Nc1nccs1)C1CCCN1/C=C/C(=O)C(F)(F)F (stereo unspecified) the results were PAD4 FP inh -1, LYPLA1 counter -5, LYPLA2 inh -4, GSTO1 inh 4, PME-1 primary 6 and Fam108B inh 0.
CC1CCN(C(=O)COC(=O)CCC(=O)c2ccc(Cl)cc2)CC1 was read as PAD4 FP inh -3.
Screening CCOC(=O)c1nn(-c2ccccc2Cl)c(=O)cc1OCC(=O)Nc1cccc(OC)c1 returned PAD4 FP inh 0, LYPLA1 counter -3, LYPLA2 inh -2, GSTO1 inh 0, PME-1 primary -1 and Fam108B inh -15.
For C(=N\N1CCN(Cc2ccccc2)CC1)/c1ccc(-c2ccccc2)cc1 the results were PAD4 FP inh 5, LYPLA1 counter 0, LYPLA2 inh 3, GSTO1 inh 5, PME-1 primary -5 and Fam108B inh -2.
